Assay results from PubChem BioAssay (EPA / NIEHS).
Activity calls are given as the source filed them. The calls were made as follows: active = hit-call score of the fitted dose curve at least 0.9, where 1 is the maximum; inactive = score below 0.9.

Test: ATG_CMV_CIS: Attagene CIS-FACTORIAL HepG2 Assay for human CMV (Internal Marker) (AID 2282928);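 also: endpoint acts as a background internal control marker rather than a target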
Details: HepG2 CMV promoter reporter, transcription factor profiling; actives raise or lower the signal
Protocol: ATG_CIS is a cell-based, multiplexed-readout assay that uses HepG2, a human liver cell line, with measurements taken at 24 hours after chemical dosing in a 24-well plate.ATG_CMV_CIS is one of 52 assay component(s) measured or calculated from the ATG_CIS assay. It is designed to make measurements of mRNA induction, a form of inducible reporter, as detected with fluorescence intensity signals by Reverse transcription polymerase chain reaction (RT-PCR) and Capillary electrophoresis technology.Data from the assay component ATG_CMV_CIS was analyzed into 1 assay endpoint. This assay endpoint, ATG_CMV_CIS, was analyzed with bidirectional fitting relative to DMSO as the negative control and baseline of activity. Using a type of inducible reporter, measures of mRNA for gain or loss-of-signal activity can be used to understand the background control at the transcription factor-level as they relate to the gene . Furthermore, this assay endpoint can be referred to as a secondary readout, because this assay has produced multiple assay endpoints where this one serves a background control function. To generalize the intended target to other relatable targets, this assay endpoint is annotated to the background measurement intended target family, where the subfamily is internal marker.
Human liver HepG2 cells are transiently transfected with multiple reporter transcription units (MRTUs) in 6-well plates using FuGene 6 reagent (Roche; 3 ml FuGene/1 mg DNA). The MRTU constructs are regulated by a cis-regulating element (promoter). […] A major difference between the CIS and TRANS system is that in CIS activities of endogenous TFs are measured, whereas the TRANS assay evaluates changes in activities of exogenous, chimeric NR-Gal4 proteins. […] At the end of 24 hour incubation, total RNA was isolated using TriZol reagent (Invitrogen). The isolated RNA is then reverse-transcribed using oligo(dT) primer and Mo-MLV reverse transcriptase (Invitrogen) with DNAse I (Ambion) treatment for 30 min. The one-tenth of the produced cDNA was amplified by PCR using Taq DNA polymerase (Invitrogen) and two reporter sequence-specific primers. The PCR products were fluorescently labeled by primer extension with 6-arboxyfluorescein (6-FAM) 5'-labeled reporter sequence-specific primer (2 min at 95 C, 20 s at 68 C and 10 min at 72 C) and these products were digested with 5U of HpaI (New England Biolabs) for 2h at 37 C. The fragments were purified using Qiaquick PCR columns (Qiagen), analyzed on an ABI 3130xL genetic analyzer (Applied Biosystems) with peak positions identified by using a set of X-rhodamine (ROX)-labeled MapMarker1000 molecular weight standards (BioVentures). The raw capillary electrophoresis data was processed using Attagraph software (Attagene).

| Structure (SMILES) | outcome | AC50 |
| --- | --- | --- |
| CCCCCCCC(=O)OCCCCCC | inactive |  |
| CCCC[O][Al]([O]CCCC)[O]CCCC | inactive |  |
| OCCOCCN1CCN(C2=Nc3ccccc3Sc3ccccc32)CC1 |  | 135 µM (active) |
| CCc1ccc(O)c(OC)c1 | inactive |  |
| BrCc1cccc(Oc2ccccc2)c1 | inactive |  |
| CCOC(=O)[C@@H](C)Oc1ccc(Oc2nc3ccc(Cl)cc3o2)cc1 | inactive |  |
| CC(C)(C)C1=CC(=O)C(C(C)(C)C)=CC1=O |  | 87.6 µM (active) |
| CCNCCO | inactive |  |
| CC(C)c1ccccc1O | inactive |  |
| C[N+](C)(C)CCCCCC[N+](C)(C)C | inactive |  |
| CC(C)CCCCCCCCCCCCCCC(=O)O | inactive |  |
| N#Cc1cscn1 | inactive |  |
| O=C(Nc1ccc([N+](=O)[O-])cc1)Nc1ccc([N+](=O)[O-])cc1 (tested in a mixture with another compound) | inactive |  |
| O=C(Nc1ccc2c(O)c(N=Nc3ccc(N=Nc4ccc(S(=O)(=O)O)cc4)cc3)c(S(=O)(=O)O)cc2c1)c1ccccc1 | inactive |  |
| OCC(O)c1ccccc1 (stereo not given) | inactive |  |
| Nc1c(S(=O)(=O)O)cc(Br)c2c1C(=O)c1ccccc1C2=O | inactive |  |
| OC[C@H]1O[C@@H]2O[C@H]3[C@H](O)[C@@H](O)[C@@H](O[C@H]4[C@H](O)[C@@H](O)[C@@H](O[C@H]5[C@H](O)[C@@H](O)[C@@H](O[C@H]6[C@H](O)[C@@H](O)[C@@H](O[C@H]7[C@H](O)[C@@H](O)[C@@H](O[C@H]8[C@H](O)[C@@H](O)[C@@H](O[C@H]9[C@H](O)[C@@H](O)[C@@H](O[C@H]1[C@H](O)[C@H]2O)O[C@@H]9CO)O[C@@H]8CO)O[C@@H]7CO)O[C@@H]6CO)O[C@@H]5CO)O[C@@H]4CO)O[C@@H]3CO | inactive |  |
| CC(Oc1cc(Cl)ccc1Cl)C(=O)O (stereo not given) | inactive |  |
| CC(=O)Nc1ccc(C(=O)CCl)cc1 | inactive |  |
| CCCCCCCCC=CCCCCCCCC1=NCCN1CCO |  | 48.2 µM (active) |

| Structure (SMILES) | outcome | AC50 |
| --- | --- | --- |
| CCCCCCCC(=O)OCC(O)CO (stereo not given) | inactive |  |
| ON=C1CCCCC1 | inactive |  |
| CCc1ccc(O)cc1 | inactive |  |
| COC(=O)c1ccc(C)cc1C1=NC(C)(C(C)C)C(=O)N1 (stereo not given) (tested in a mixture with another compound) | inactive |  |
| CCC(=O)OCCOc1ccccc1 | inactive |  |
| CCc1cc(Cc2cc(CC)cc(C(C)(C)C)c2O)c(O)c(C(C)(C)C)c1 | inactive |  |
| CC(=O)c1c(C)c([N+](=O)[O-])c(C(C)(C)C)c([N+](=O)[O-])c1C | inactive |  |
| IC(I)I | inactive |  |
| CC(C)C[C@H](NC(=O)OCC1c2ccccc2-c2ccccc21)C(=O)O | inactive |  |
| COc1ccc(CCC(C)=O)cc1 | inactive |  |
| C=CC(C)C#N (stereo not given) | inactive |  |
| CCCC[P+](CCCC)(CCCC)CCCC | inactive |  |
| CN(C)C(=S)SC(=S)N(C)C | inactive |  |
| COCCOC(=O)c1ccccc1C(=O)OCCOC | inactive |  |
| CC(C)C(OC(=O)c1ccccc1)C(C)(C)COC(=O)c1ccccc1 (stereo not given) | inactive |  |
| COc1ccc(N)c([N+](=O)[O-])c1 | inactive |  |
| CC(=O)c1ccccn1 | inactive |  |
| CCOC(=O)CC(C)O (stereo not given) | inactive |  |
| C=C1CC[C@H](O)C/C1=C/C=C1\CCC[C@]2(C)[C@@H]([C@H](C)/C=C/[C@H](C)C(C)C)CC[C@@H]12 | inactive |  |
| CCCCCCCCSCCO |  | 100 µM (active) |
